Experimental data published in PubChem BioAssay (NCI).
Compounds without any hit were thinned out: in the full panel of roughly 79,000, 15% have a hit. Activity calls are given as the source filed them. Rule as the data show it: active = growth inhibition above about 70%; inactive = the rest.

What was measured:
[1] = NCI Yeast Anticancer Drug Screen. Data for the wt1 strain (AID 149);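 also: 0% = growth of vehicle-treated wt1 cultures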; settings: S. cerevisiae wt1 strain (SPY 50644) growth inhibition, hits give high values
How it was run: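 wt1 yeast, compound-treated; % growth inhibition vs vehicle control.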

[2] = NCI Yeast Anticancer Drug Screen. Data for the rad50EPP+ strain (AID 151);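 also: 0% = growth of vehicle-treated control cultures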; settings: S. cerevisiae rad50 mutant strain, hits give high values
How it was run: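 In this screen, rad50EPP+ yeast were exposed to compounds. Growth inhibition was scored against vehicle-treated controls.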

[3] = NCI Yeast Anticancer Drug Screen. Data for the mgt1 strain (AID 153); settings: S. cerevisiae mgt1 mutant growth inhibition, hits give high values
How it was run: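 mgt1 strain exposed; growth vs vehicle control recorded as inhibition.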

[4] = NCI Yeast Anticancer Drug Screen. Data for the rad50 strain (AID 155);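 also: 0% = growth of vehicle-only cultures of the same strain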; settings: S. cerevisiae rad50 strain growth inhibition, hits give high values
How it was run: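 Genetically altered yeast (DNA repair pathway); compound treatment; growth inhibition vs vehicle ctrl.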

[5] = NCI Yeast Anticancer Drug Screen. Data for the mec2-1 strain (AID 157); settings: S. cerevisiae mec2-1 strain, hits give high values
How it was run: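 Vehicle-treated cultures served as reference for growth inhibition of compound-exposed mec2-1 yeast.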

[6] = NCI Yeast Anticancer Drug Screen. Data for the rad14 strain (AID 159);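 also: 0% = growth of vehicle-treated control cultures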; settings: S. cerevisiae rad14 strain growth inhibition, hits give high values
How it was run: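 Test compounds were applied to a repair-deficient yeast strain. Its growth was then compared with that of cultures given vehicle alone, and inhibition was expressed relative to those controls.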

[7] = NCI Yeast Anticancer Drug Screen. Data for the sgs1 mgt1 strain (AID 161);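 also: 0% = growth of cultures given vehicle only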; settings: S. cerevisiae sgs1 mgt1 strain, hits give high values
How it was run: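 Read-out: growth inhibition vs vehicle controls. Cells: mutant yeast strain deficient in DNA damage repair.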

[8] = NCI Yeast Anticancer Drug Screen. Data for the CLN2oe strain (AID 163);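 also: 0% = growth of vehicle-only control cultures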; settings: S. cerevisiae CLN2oe strain, hits give high values
How it was run: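 Inhibition relative to vehicle-treated yeast is reported. Cells: strain with genetic alteration in cell-cycle control, grown with compound.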

[9] = NCI Yeast Anticancer Drug Screen. Data for the cln2 rad14 strain (AID 165);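 also: 0% = growth equal to vehicle treated cultures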; settings: S. cerevisiae cln2 rad14 strain, hits give high values
How it was run: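 Each compound was tested on cln2 rad14 yeast. Inhibition of growth was calculated against vehicle-exposed controls.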

[10] = NCI Yeast Anticancer Drug Screen. Data for the bub3 strain (AID 167); settings: S. cerevisiae bub3 mutant strain, hits give high values
How it was run: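 Yeast carrying a defined mutation is treated with each compound, and growth is compared with that of vehicle-exposed cells to give inhibition.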

[11] = NCI Yeast Anticancer Drug Screen. Data for the wt2 strain (AID 169);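 also: 0% = growth of vehicle-treated yeast cultures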; settings: S. cerevisiae wt2 strain growth inhibition, hits give high values
How it was run: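 Inhibition of yeast growth was determined after compound treatment, normalised to controls receiving only vehicle.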

[12] = NCI Yeast Anticancer Drug Screen. Data for the mlh1 strain (AID 171);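 also: 0% = growth of vehicle-treated control cultures of the same strain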; settings: S. cerevisiae mlh1 strain growth inhibition, hits give high values
How it was run: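 Vehicle-normalised growth inhibition of a repair- or checkpoint-altered yeast strain following compound treatment.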

[13] = NCI Yeast Anticancer Drug Screen. Data for the sgs1 strain (AID 173);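 also: 0% = growth of vehicle-only control cultures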; settings: S. cerevisiae sgs1 mutant, hits give high values
How it was run: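 Screen format: yeast with repair or checkpoint alterations, compound exposure, growth read relative to vehicle.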

[14] = NCI Yeast Anticancer Drug Screen. Data for the mlh1 rad18 strain (AID 175); settings: S. cerevisiae mlh1 rad18 strain growth inhibition, hits give high values
How it was run: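 Vehicle-treated cultures served as the reference for growth inhibition in a yeast strain carrying DNA damage repair alterations exposed to each compound.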

[15] = NCI Yeast Anticancer Drug Screen. Data for the rad18 strain (AID 177); settings: S. cerevisiae rad18 mutant growth inhibition, hits give high values
How it was run: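 Test articles were incubated with altered yeast defective in DNA damage repair. Results are given as inhibition of growth versus vehicle.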

[16] = at 5.0 µM (retest, dose inferred, filed as 0.5)
[17] = at 50.0 µM (retest, dose inferred, filed as 5.0)

Measured: growth inhibition

Oc1ccc(Cl)cc1Cc1ccccc1
active: [1]; at 33.0 µM 99% | [1]; at 100.0 µM 99% | [2]; at 33.0 µM 95% | [2]; at 100.0 µM 97% | [3]; at 11.0 µM 85% | [3]; at 33.0 µM 98% | [3]; at 100.0 µM 99% | [4]; at 33.0 µM 98% | [4]; [17] 86% | [4]; at 50.0 µM 92% | [4]; at 100.0 µM 98% | [5]; at 11.0 µM 77% | [5]; at 33.0 µM 84% | [5]; [17] 83% | [5]; at 50.0 µM 93.7% | [5]; at 100.0 µM 99% | [6]; at 33.0 µM 99% | [6]; at 100.0 µM 99% | [7]; at 50.0 µM 94.4% | [8]; at 11.0 µM 71% | [8]; at 33.0 µM 99% | [8]; at 100.0 µM 99% | [9]; [17] 99% | [9]; at 50.0 µM 92.9% | [10]; at 11.0 µM 70% | [10]; at 33.0 µM 100% | [10]; [17] 99% | [10]; at 50.0 µM 92.5% | [10]; at 100.0 µM 100% | [11]; at 33.0 µM 98% | [11]; at 100.0 µM 98% | [12]; at 33.0 µM 99% | [12]; at 100.0 µM 99% | [13]; at 33.0 µM 98% | [13]; at 100.0 µM 99% | [14]; [17] 70% | [14]; at 50.0 µM 93% | [15]; at 33.0 µM 95% | [15]; at 100.0 µM 97%
inactive: [1]; at 1.2 µM -41% | [1]; at 3.7 µM -11% | [1]; at 11.0 µM 60% | [2]; at 1.2 µM -52% | [2]; at 3.7 µM -15% | [2]; at 11.0 µM 28% | [3]; at 1.2 µM 11% | [3]; at 3.7 µM -2% | [4]; at 1.2 µM -46% | [4]; at 3.7 µM -43% | [4]; [16] 58% | [4]; at 11.0 µM 54% | [5]; at 1.2 µM -40% | [5]; at 3.7 µM 5% | [5]; [16] 54% | [6]; at 1.2 µM -23% | [6]; at 3.7 µM -23% | [6]; at 11.0 µM 54% | [7]; [16] -5% | [7]; [17] 44% | [8]; at 1.2 µM -11% | [8]; at 3.7 µM -30% | [9]; [16] 41% | [10]; at 1.2 µM -52% | [10]; at 3.7 µM -18% | [10]; [16] 36% | [11]; at 1.2 µM -53% | [11]; at 3.7 µM -16% | [11]; at 11.0 µM 54% | [12]; at 1.2 µM 12% | [12]; at 3.7 µM -9% | [12]; at 11.0 µM 69% | [13]; at 1.2 µM -23% | [13]; at 3.7 µM -17% | [13]; at 11.0 µM 66% | [14]; [16] 29% | [15]; at 1.2 µM -71% | [15]; at 3.7 µM -30% | [15]; at 11.0 µM 54%

CC12CCC(C1)C(C)(C)C2OC(=O)c1ccccc1N (stereo unspecified)
inactive: [1]; at 1.2 µM -1% | [1]; at 3.7 µM -1% | [1]; at 11.0 µM -4% | [1]; at 33.0 µM -13% | [1]; at 100.0 µM 14% | [2]; at 1.2 µM 6% | [2]; at 3.7 µM 5% | [2]; at 11.0 µM 0% | [2]; at 33.0 µM 7% | [2]; at 100.0 µM 1% | [4]; at 1.2 µM 9% | [4]; at 3.7 µM 6% | [4]; [16] -6% | [4]; at 11.0 µM 7% | [4]; at 33.0 µM 30% | [4]; [17] 50% | [4]; at 50.0 µM -5.6% | [4]; at 100.0 µM 61% | [5]; at 1.2 µM -1% | [5]; at 3.7 µM -2% | [5]; [16] -26% | [5]; at 11.0 µM -6% | [5]; at 33.0 µM 1% | [5]; [17] -26% | [5]; at 50.0 µM 2.7% | [5]; at 100.0 µM 39% | [6]; at 1.2 µM 7% | [6]; at 3.7 µM 2% | [6]; at 11.0 µM -6% | [6]; at 33.0 µM 4% | [6]; at 100.0 µM 17% | [7]; [16] -5% | [7]; [17] 56% | [7]; at 50.0 µM 10.8% | [8]; at 1.2 µM -1% | [8]; at 3.7 µM -2% | [8]; at 11.0 µM -3% | [8]; at 33.0 µM 14% | [8]; at 100.0 µM 61% | [9]; [16] -2% | [9]; [17] 32% | [9]; at 50.0 µM -8.95% | [10]; at 1.2 µM 0% | [10]; at 3.7 µM 3% | [10]; [16] 12% | [10]; at 11.0 µM 9% | [10]; at 33.0 µM 23% | [10]; at 50.0 µM 18% | [11]; at 1.2 µM -10% | [11]; at 3.7 µM -8% | [11]; at 11.0 µM -21% | [11]; at 33.0 µM -8% | [11]; at 100.0 µM 7% | [12]; at 1.2 µM 2% | [12]; at 3.7 µM -1% | [12]; at 11.0 µM -5% | [12]; at 33.0 µM 11% | [12]; at 100.0 µM 38% | [13]; at 1.2 µM -11% | [13]; at 3.7 µM 0% | [13]; at 11.0 µM -24% | [13]; at 33.0 µM -10% | [13]; at 100.0 µM 36% | [14]; [16] 14% | [14]; at 50.0 µM -2.55% | [15]; at 1.2 µM 3% | [15]; at 3.7 µM 5% | [15]; at 11.0 µM 4% | [15]; at 33.0 µM 9% | [15]; at 100.0 µM 54%
active: [10]; [17] 80% | [10]; at 100.0 µM 79% | [14]; [17] 82%
